Results filed as inconclusive are left out. Where a call stands in place of a potency, no number is given. Activity calls are given as the source filed them. Unless noted, calls come from the whole dose curve; as a rule, active = well fitted curve in the direction sought with a large enough effect; inconclusive = small, poorly fitted or top-dose-only effect, or another doubt; inactive = no such curve, though single readings can be large; an effect the other way counts as inactive or inconclusive.
How the values were obtained:
[1] = target: Cytochrome P450 3A4 (Homo sapiens) (UniProt P08684); experiment: Cytochrome P450 family 3 subfamily A member 4 (CYP3A4) small molecule antagonists: luciferase qHTS assay (AID 1645841; active = well fitted curve in the direction sought with a large enough effect in the repeat runs; an effect the other way counts as inactive or inconclusive; note: nearly all actives have a fitted effect of over 45% in size)
Outline: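 Luminescent CYP3A4 activity readout: compounds plus enzyme-substrate mix 10 min at room temperature, reaction started with NADPH regenerating system for 1 h, stopped with detection reagent, read after 20 min. Ketoconazole served as control.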

[2] = target: Cytochrome P450 2C9 (Homo sapiens) (UniProt P11712); experiment: Cytochrome P450 family 2 subfamily C member 9 (CYP2C9) small molecule antagonists: luciferase biochemical (cell-free) qHTS assay (AID 1645842; active = well fitted curve in the direction sought with a large enough effect in the repeat runs; an effect the other way counts as inactive or inconclusive; note: nearly all actives have a fitted effect of over 55% in size; note: potency is the fitted concentration of half-maximal effect)
Outline: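 P450-Glo CYP2C9 system: proluciferin substrate with enzyme in mix containing 0.4% BSA, 10 min at room temperature, then NADPH regeneration solution added and incubated 1 h at 37C. Detection reagent stopped reaction; luminescence read after 20 min as RLU.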

[3] = Primary qHTS for inhibitors of nuclear receptor binding SET domain protein 2 (NSD2) in an isogenic RCH-ACV NSD2 p.E1099K mutant (9B) (AID 1645876); note: nearly all actives have a fitted effect of over 70% in size
[4] = Primary qHTS for inhibitors of nuclear receptor binding SET domain protein 2 (NSD2) in an RCH-ACV wild type WT cells (2C) (AID 1645877); note: nearly all actives have a fitted effect of over 70% in size
[5] = target: N-terminal Xaa-Pro-Lys N-methyltransferase 1 (Homo sapiens) (UniProt Q9BV86); experiment: Confirmatory qHTS for Inhibitors of N-terminal methyltransferase 1 (NTMT1): MTaseGlo Assay (AID 1645874); note: nearly all actives have a fitted effect of over 65% in size; note: potency is the fitted concentration of half-maximal effect
Outline: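 Room-temperature NTMT1 reaction, 30 min, with 100 uM SAM and 1 uM SPKRIA substrate; enzyme 125 nM. Read-out: MTase-Glo luminescence, normalized to no-enzyme and DMSO controls.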

Chain of Cytochrome P450 2C9 (Homo sapiens) (P11712 whole entry, looked up): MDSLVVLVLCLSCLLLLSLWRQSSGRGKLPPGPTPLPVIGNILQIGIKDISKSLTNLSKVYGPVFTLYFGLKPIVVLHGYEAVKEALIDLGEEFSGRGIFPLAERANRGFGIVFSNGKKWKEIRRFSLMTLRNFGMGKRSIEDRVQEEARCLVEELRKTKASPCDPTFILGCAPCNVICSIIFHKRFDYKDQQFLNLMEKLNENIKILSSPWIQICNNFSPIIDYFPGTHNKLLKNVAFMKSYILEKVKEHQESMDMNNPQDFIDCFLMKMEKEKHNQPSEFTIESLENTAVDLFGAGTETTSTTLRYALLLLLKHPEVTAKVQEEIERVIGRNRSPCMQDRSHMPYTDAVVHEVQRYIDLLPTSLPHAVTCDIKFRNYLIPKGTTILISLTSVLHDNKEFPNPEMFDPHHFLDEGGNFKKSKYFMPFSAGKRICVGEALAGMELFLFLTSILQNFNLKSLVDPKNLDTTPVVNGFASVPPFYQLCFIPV
Chain of Cytochrome P450 3A4 (Homo sapiens) (P08684 whole entry, looked up): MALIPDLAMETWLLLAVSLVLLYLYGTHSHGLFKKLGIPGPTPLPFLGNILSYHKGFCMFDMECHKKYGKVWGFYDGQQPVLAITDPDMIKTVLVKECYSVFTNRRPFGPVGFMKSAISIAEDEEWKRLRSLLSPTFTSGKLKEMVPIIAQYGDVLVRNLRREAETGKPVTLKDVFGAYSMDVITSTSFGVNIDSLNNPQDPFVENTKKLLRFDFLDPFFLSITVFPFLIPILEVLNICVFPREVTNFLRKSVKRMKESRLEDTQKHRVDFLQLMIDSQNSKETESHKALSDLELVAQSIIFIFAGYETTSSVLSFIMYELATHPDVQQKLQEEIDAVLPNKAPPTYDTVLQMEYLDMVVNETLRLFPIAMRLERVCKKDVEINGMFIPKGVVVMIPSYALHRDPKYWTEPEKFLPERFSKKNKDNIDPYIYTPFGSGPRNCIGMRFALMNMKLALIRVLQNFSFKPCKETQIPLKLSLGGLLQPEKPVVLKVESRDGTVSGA
Chain of N-terminal Xaa-Pro-Lys N-methyltransferase 1 (Homo sapiens) (Q9BV86 whole entry, looked up): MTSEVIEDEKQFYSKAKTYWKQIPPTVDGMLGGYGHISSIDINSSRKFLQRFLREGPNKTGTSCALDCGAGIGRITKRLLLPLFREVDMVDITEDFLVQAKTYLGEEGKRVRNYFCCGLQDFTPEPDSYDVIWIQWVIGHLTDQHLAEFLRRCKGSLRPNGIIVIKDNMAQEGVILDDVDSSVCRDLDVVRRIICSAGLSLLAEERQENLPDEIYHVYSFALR

NC(N)=NS(=O)(=O)c1ccc(N)cc1
outcome [1]: inactive | Potency [2]: inactive | Potency [3]: inactive | Potency [4]: inactive

C=CCOc1ccccc1OCC(O)CNC(C)C (centres undefined)
Potency [2]: inactive

NC(=O)c1ccc([N+](=O)[O-])cc1Cl
Potency [2]: inactive

Cc1c(NC(=O)c2cccnc2)c(=O)n(-c2ccccc2)n1C
Potency [2]: inactive

CC(=O)NS(=O)(=O)c1ccc(N)cc1
outcome [1]: inactive | Potency [3]: inactive | Potency [4]: inactive

O=C(O)CNC(=O)c1ccccc1I
Potency [2]: inactive

CC1(c2ccccc2)OC(C(=O)O)=CC1=O (centres undefined)
outcome [1]: inactive | Potency [2]: inactive

NC(=O)NS(=O)(=O)c1ccc(N)cc1
Potency [2]: inactive

CNc1c2c(nn1C)CCCC2
Potency [2]: inactive

OC[C@@H](O)[C@@H](O)[C@H](O)[C@H](O)CO
Potency [2]: inactive

Cn1cc(C(=O)[C@@H]2CCc3nc[nH]c3C2)c2ccccc21
Potency [2]: inactive

NNC(=O)CP(=O)(c1ccccc1)c1ccccc1
Potency [2]: 15.5 µM (active)

CC(=O)N1C[C@H](O)C[C@H]1C(=O)O
Potency [2]: inactive

NNc1nnc(NN)c2ccccc12
Potency [2]: inactive

CCCCCCCCCCCCCCCCN
outcome [1]: inactive | Potency [2]: inactive

C/C=C/C(=O)N(CC)c1ccccc1C
outcome [1]: inactive | Potency [2]: inactive | Potency [3]: inactive | Potency [4]: inactive

O=C(O)CCC(=O)O
Potency [2]: inactive

O=C(/C=C/c1ccc(O)c(O)c1)O[C@@H]1C[C@@](OC(=O)/C=C/c2ccc(O)c(O)c2)(C(=O)O)C[C@@H](O)[C@@H]1O
Potency [2]: inactive

O=C(O)c1cc(=O)c2ccccc2o1
outcome [1]: inactive | Potency [2]: inactive | Potency [3]: inactive | Potency [4]: inactive

Cc1cc(=O)[nH]c(=S)[nH]1
Potency [2]: inactive

C[C@@H](N)C(=O)O
outcome [1]: inactive | Potency [2]: inactive | Potency [3]: inactive | Potency [4]: inactive

CC(C(=O)O)c1ccc2c(c1)Cc1cccnc1O2 (centres undefined)
Potency [2]: inactive | Potency [3]: inactive | Potency [4]: inactive

CC(=O)Oc1cccc(C)c1
Potency [2]: inactive | Potency [3]: inactive | Potency [4]: inactive

NS(=O)(=O)c1ccc(C(=O)O)cc1
Potency [2]: inactive | Potency [3]: inactive | Potency [4]: inactive

C=CCN1C[C@H](C(=O)N(CCCN(C)C)C(=O)NCC)C[C@@H]2c3cccc4[nH]cc(c34)C[C@H]21
Potency [2]: inactive | Potency [3]: inactive | Potency [4]: inactive

O=C(CCBr)N1CCN(C(=O)CCBr)CC1
Potency [2]: inactive | Potency [3]: inactive | Potency [4]: inactive

Nc1c2c(nc3c1CCC3)CCCC2
Potency [2]: inactive | Potency [3]: inactive | Potency [4]: inactive

CCOC(=O)[C@H](CCc1ccccc1)N[C@@H](C)C(=O)N1Cc2cc(OC)c(OC)cc2C[C@H]1C(=O)O
Potency [2]: 12.3 µM (active) | Potency [3]: inactive | Potency [4]: inactive

CCCCCCCCCCC(CO)CCCCCCCC (centres undefined)
Potency [2]: inactive | Potency [3]: inactive | Potency [4]: inactive

CC1CCc2cc(F)cc3c(=O)c(C(=O)O)cn1c23 (centres undefined)
Potency [2]: inactive | Potency [3]: inactive | Potency [4]: inactive

CC1(C)S[C@@H]2[C@H](NC(=O)C(C(=O)O)c3ccccc3)C(=O)N2[C@H]1C(=O)O (some centres undefined)
Potency [2]: inactive | Potency [3]: inactive

CC(=O)Nc1ccc(OCCOCCOc2ccc(NC(C)=O)cc2)cc1
Potency [2]: 3.47 µM (active) | Potency [3]: inactive | Potency [4]: inactive

CC(=O)NCc1c(I)c(NC(C)=O)c(I)c(C(=O)O)c1I
Potency [2]: inactive | Potency [3]: inactive | Potency [4]: inactive

Cc1ccc(C(C)C)c(O)c1
Potency [2]: inactive | Potency [3]: inactive | Potency [4]: inactive

O=C(Cn1ccnc1[N+](=O)[O-])NCCO
Potency [2]: inactive | Potency [3]: inactive | Potency [4]: inactive

COC(=O)c1cccnc1
Potency [2]: inactive | Potency [3]: inactive

O=c1[nH]c(=O)c2ccccc2o1
Potency [2]: inactive | Potency [3]: inactive | Potency [4]: inactive

Cc1ccsc1C(=CCCN1CCC[C@@H](C(=O)O)C1)c1sccc1C
Potency [2]: inactive | Potency [3]: inactive | Potency [4]: inactive

Cc1cccc(C(=O)O)c1O
Potency [2]: inactive | Potency [3]: inactive | Potency [4]: inactive

CCOc1ccc(C(=O)OCCN(CC)CC)cc1
Potency [2]: inactive | Potency [3]: inactive | Potency [4]: inactive

O=C1c2ccccc2C(=O)C1c1ccc(Br)cc1
Potency [2]: 2.19 µM (active) | Potency [3]: inactive | Potency [4]: inactive

CCCCCCCCCCCCCCCCC(C(=O)O)C(O)(CC(=O)O)C(=O)O (centres undefined)
Potency [2]: inactive | Potency [5]: 17 µM (active)

O=c1[nH]cnc2nc[nH]c12
Potency [2]: inactive | Potency [5]: inactive | Potency [3]: inactive | Potency [4]: inactive

O=C1c2cccc(O)c2C(=O)c2c(O)cccc21
Potency [2]: inactive | Potency [3]: inactive | Potency [4]: inactive

O=C(O)Cn1c(C(=O)Nc2nc(-c3ccccc3Cl)cs2)cc2ccccc21
Potency [2]: inactive | Potency [3]: inactive

CCOC(=O)c1cccnc1
Potency [2]: inactive | Potency [3]: inactive | Potency [4]: inactive

O=C(NCN1CCOCC1)c1cnccn1
Potency [2]: inactive | Potency [3]: inactive

Cn1c(=O)c2c(ncn2CCO)n(C)c1=O
Potency [2]: inactive | Potency [3]: inactive

CCN(CC)C(=O)c1cccc(C)c1
Potency [2]: inactive | Potency [3]: inactive | Potency [4]: inactive

Cc1cc(-n2nc3ccc(Cl)cc3n2)c(O)c(C(C)(C)C)c1
Potency [2]: inactive | Potency [3]: inactive | Potency [4]: inactive

Reference: PubChem BioAssay (NCATS)
